Data taken from PubChem BioAssay (NCI).
The panel holds about 83,000 compounds, 20% with a hit somewhere; the sample as a whole holds those more often.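 Plates (96-well) were seeded with cells, treated with compound at one concentration, and incubated for 48 hours before percent growth was determined.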 Active and inactive are the calls of the source. The calls were made as follows: active = growth percent below 10; inactive = the rest.

What was measured:
Assay in all cases: NCI-60 one-dose screen, 48 h (100 = growth as untreated, 0 = no growth, -100 = all killed)
[1] = tested on: HCT-15 colon; conditions: 10 µM unless noted
[2] = tested on: HT29 colon; conditions: 10 µM unless noted
[3] = tested on: SNB-75 CNS; conditions: 10 µM unless noted
[4] = tested on: U251 CNS; conditions: 10 µM unless noted
[5] = tested on: PC-3 prostate; conditions: 10 µM unless noted
[6] = tested on: SK-MEL-5 melanoma; conditions: 10 µM unless noted
[7] = tested on: UACC-62 melanoma; conditions: 10 µM unless noted
[8] = tested on: LOX IMVI melanoma; conditions: 10 µM
[9] = tested on: SK-MEL-28 melanoma; conditions: 10 µM unless noted
[10] = tested on: SK-MEL-2 melanoma; conditions: 10 µM unless noted
[11] = tested on: EKVX NSCLC; conditions: 10 µM unless noted
[12] = tested on: UO-31 renal; conditions: 10 µM unless noted
[13] = tested on: TK-10 renal; conditions: 10 µM unless noted
[14] = tested on: CAKI-1 renal; conditions: 10 µM unless noted
[15] = tested on: A498 renal; conditions: 10 µM unless noted
[16] = tested on: CCRF-CEM leukemia; conditions: 10 µM unless noted
[17] = tested on: MOLT-4 leukemia; conditions: 10 µM unless noted
[18] = tested on: SN12C renal; conditions: 10 µM unless noted
[19] = tested on: ACHN renal; conditions: 10 µM unless noted

Measured: growth

Cc1ccc(C(=O)CSc2nc3ccc(F)cc3c(=O)n2-c2ccc(Cl)cc2)cc1
inactive: [1] 59.2% | [2] 49.9% | [4] 19.6% | [5] 25.9% | [6] 68.1% | [7] 71.4% | [8] 60.7% | [9] 77.2% | [10] 99.1% | [11] 51.1% | [12] 56.4% | [13] 83.7% | [14] 10.1% | [15] 55.7% | [16] 75.8% | [17] 82.4%
active: [3] -19.4%

COc1cc2c(c(OC)c1OC)C(=O)CC(c1cccc(NC(=O)c3cc(NC(=O)[C@@H](N)CO)ccc3C)c1)O2 (stereo partly drawn)
inactive: [1] 110% | [2] 102% | [3] 135% | [4] 112% | [5] 107% | [6] 104% | [7] 109% | [9] 109% | [10] 111% | [11] 108% | [18] 102% | [12] 92% | [13] 105% | [19] 107% | [14] 99.9% | [15] 126% | [16] 102% | [17] 114%

O=C(N=Nc1c(O)[nH]c2ccc(Cl)cc12)c1ccc2nc(-c3ccccc3)[nH]c2c1
inactive: [1] 95.4% | [2] 57.4% | [3] 91.7% | [5] 51.1% | [6] 94.3% | [7] 21.7% | [9] 44.3% | [10] 43.4% | [11] 92.4% | [18] 42% | [12] 78.8% | [13] 143% | [19] 68.4% | [14] 89.3% | [15] 137% | [16] 41.7% | [17] 27.3%
active: [4] -71.3%

COc1cc(OC)cc(C(=O)Nc2cccc(-c3cn(-c4ccc(S(N)(=O)=O)cc4)nn3)c2)c1
inactive: [1] 92.2% | [2] 114% | [3] 51.7% | [4] 32.2% | [5] 91.4% | [7] 80.4% | [8] 69.3% | [9] 81.1% | [10] 92.6% | [11] 78.8% | [18] 70% | [12] 96.3% | [13] 94.8% | [19] 88.5% | [14] 60.8% | [15] 116% | [16] 105%

Cc1ccc(C(=O)CSc2nc3ccc(C)cc3c(=O)n2-c2ccc(F)cc2)cc1
inactive: [1] 84.6% | [2] 72.5% | [4] 28.7% | [5] 74% | [6] 72% | [7] 86.1% | [8] 72.9% | [9] 88.1% | [10] 116% | [11] 62.8% | [12] 43.8% | [13] 56.3% | [19] 19.3% | [14] 53% | [15] 19.6% | [16] 88% | [17] 93.2%
active: [3] 7.91%

Cc1ccc2c(N)c(C(=O)Nc3ccc(OC(F)(F)F)cc3)sc2n1
inactive: [1] 61% | [2] 75.2% | [3] 91.8% | [4] 84.6% | [5] 58.4% | [6] 26% | [7] 61.2% | [9] 85.5% | [10] 67.4% | [11] 26.9% | [18] 70.2% | [12] 56.2% | [13] 95.4% | [19] 61.2% | [15] 119% | [16] 64.8% | [17] 63.1%

Clc1cccc(-c2ccc(OCCCN3CCN(c4ccncc4)CC3)cc2)c1
inactive: [3] 42.8% | [10] 74% | [11] 11.6% | [12] 30.4% | [13] 41.9% | [19] 49.4% | [15] 65.5%
active: [1] -69.8% | [2] -57.5% | [4] -73.6% | [5] -8.32% | [6] -98% | [7] -74.3% | [8] -94.9% | [9] -68.5% | [14] 5.23% | [16] -28.7% | [17] -47.4%

COc1cc(C2CC(c3cc(OC)c(OC)c(OC)c3)=Nc3c(N)nc(N)nc3N2)ccc1Oc1nc(NCCO)nc(N2CCOCC2)n1 (stereo not drawn)
inactive: [1] 102% | [2] 107% | [3] 88.7% | [4] 101% | [5] 100% | [6] 99% | [7] 102% | [9] 108% | [10] 105% | [11] 84.3% | [18] 93% | [12] 84.1% | [13] 120% | [19] 101% | [14] 80.8% | [15] 105% | [16] 102% | [17] 96.7%

O=C(/C=C/c1cccc(OCc2ccccc2)c1)c1nc2ccccc2[nH]1
active: [1] -75.5% | [2] -45.7% | [4] -65.8% | [17] 5.98%
inactive: [3] 66.8% | [5] 25.9% | [6] 72.1% | [7] 56% | [9] 94.9% | [10] 100% | [11] 36.4% | [18] 59% | [12] 33.2% | [13] 62.8% | [19] 62.5% | [14] 66.1% | [15] 91.3% | [16] 10.2%

COc1cc2c(c(OC)c1OC)C(=O)CC(c1cccc(NC(=O)c3cccc(NC(=O)[C@H](C)NC(=O)OC(C)(C)C)c3)c1)O2 (stereo partly drawn)
inactive: [1] 44.2% | [2] 62.2% | [3] 64.6% | [4] 78.1% | [5] 45.6% | [6] 25.9% | [7] 39.7% | [9] 85.6% | [10] 50.9% | [11] 93.3% | [18] 59.9% | [12] 44.1% | [13] 101% | [19] 41.5% | [14] 42.2% | [15] 104% | [16] 31.2% | [17] 36.5%

COc1cc2c(c(OC)c1OC)C(=O)CC(c1cccc(NC(=O)c3cc(NC(=O)[C@H](CO)NC(=O)OC(C)(C)C)ccc3Cl)c1)O2 (stereo partly drawn)
inactive: [1] 35.4% | [2] 15.7% | [3] 54.8% | [4] 25.4% | [5] 28.1% | [6] 14.3% | [7] 40.2% | [9] 21% | [10] 11.7% | [11] 62.2% | [18] 27.1% | [12] 48.8% | [13] 78.9% | [15] 91.5% | [16] 21.8% | [17] 12.5%

CC1(C)CC[C@]2(C(=O)Nc3ccc(F)cc3)CC[C@]3(C)C(=CCC4[C@@]5(C)C[C@@H](O)[C@H](O)[C@@](C)(CO)C5CC[C@]43C)C2C1 (stereo partly drawn)
active: [2] 5.61% | [6] -47.6%
inactive: [1] 24.1% | [3] 81.7% | [4] 38.3% | [5] 11.2% | [7] 35% | [8] 26.5% | [9] 52.9% | [10] 45.9% | [11] 32.3% | [13] 58.6% | [19] 31.3% | [14] 42.7% | [15] 29.8% | [16] 18.2%

c1ccc(-c2csc(Nc3cccc(Nc4nc(-c5ccccc5)cs4)c3)n2)cc1
inactive: [1] 30.5% | [2] 39.4% | [3] 48.6% | [4] 51.2% | [5] 32.1% | [6] 21% | [7] 50.3% | [9] 60.9% | [10] 64.9% | [11] 37.7% | [18] 43.4% | [12] 32.3% | [19] 36.2% | [14] 34.9% | [15] 85.5% | [16] 38.6% | [17] 13.7%

Cc1cc(=O)oc2cc(OCCOc3ccc(/C=C/C(=O)Nc4ccccc4N)cc3)ccc12
inactive: [1] 39.7% | [2] 30.5% | [3] 36.6% | [4] 30.7% | [5] 32.1% | [7] 33.2% | [9] 39.9% | [10] 59.1% | [11] 38.8% | [13] 43.3% | [14] 30.7% | [15] 14.4%
active: [6] -87.6% | [8] -73.2% | [12] 7.73% | [16] 6.51% | [17] 4.54%

Nc1n[nH]c2cccc(C#Cc3cccc(NC(=O)c4cccc(Cl)c4)c3)c12
inactive: [1] 20% | [2] 37.8% | [3] 35.7% | [4] 46.1% | [5] 20.5% | [7] 32.4% | [8] 17.7% | [9] 42.5% | [10] 12.7% | [11] 44.9% | [18] 28.5% | [12] 21.5% | [13] 49.9% | [19] 18.2% | [14] 18.8% | [15] 50.4% | [16] 15%

Cc1ccc(NC(=O)[C@]23CCC(C)(C)CC2C2=CCC4[C@@]5(C)C[C@@H](O)[C@H](O)[C@@](C)(CO)C5CC[C@@]4(C)[C@]2(C)CC3)cc1 (stereo partly drawn)
active: [2] -50% | [5] 5.82% | [6] -83.2% | [8] -6.45% | [15] -1.05% | [16] -1.64% | [17] 0.258%
inactive: [1] 11.7% | [3] 74.4% | [4] 26.8% | [7] 34.3% | [9] 47.9% | [10] 34.1% | [11] 24.4% | [12] 25.4% | [13] 48% | [19] 23.7% | [14] 29.2%
